Data taken from PubChem BioAssay (Tox21).
Records with an inconclusive call do not appear. Active and inactive are the calls of the source. Unless noted, the call rests on the fitted dose curve; in most records, active means well fitted curve in the direction sought with a large enough effect in the repeat runs; inconclusive means weak or mixed curves; inactive means no such curve, though single readings can be large; an effect the other way counts as inactive or inconclusive.

Assays:
[1] = qHTS assay for small molecules that induce genotoxicity in human embryonic kidney cells expressing luciferase-tagged ATAD5 (AID 651632); further: nearly all actives have a fitted effect of over 15% in size
Procedure, shortened: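 Quantitative HTS in HEK293T expressing luciferase-tagged ATAD5, whose levels rise upon DNA damage. Exposure ran 16 hr at 37C and 5% CO2, with luminescence read 30 min after Amplite addition at room temperature.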

[2] = qHTS assay for small molecule agonists of the p53 signaling pathway - cell viability (AID 651633; calls by dose curve;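 further: p53RE-bla HCT reporter cells with a stable beta-lactamase p53 reporter; series mostly up to about 83 µM; nearly all actives have a fitted effect of over 30% in size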)
Procedure, shortened: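 p53RE-bla cells, seeded at 4,000 per well and rested 5 h at 37 C/5% CO2, received compounds in DMSO for 16 h at 37 C. CellTiter-Glo was then added, and luminescence was read after 30 min at room temperature to gauge cytotoxicity.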

[3] = qHTS assay for small molecules that induce genotoxicity in human embryonic kidney cells expressing luciferase-tagged ATAD5 - cell viability (AID 651634; calls by dose curve; further: nearly all actives have a fitted effect of over 25% in size)
Procedure, shortened: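 After 15.5 hr incubation with compound at 37C, 5% CO2, HEK293T ATAD5-luciferase cells received CellTiter-Fluor reagent; fluorescence intensity was quantified following 30 min at 37C.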

[4] = qHTS assay for small molecule disruptors of the mitochondrial membrane potential - cell viability (AID 720634; calls by dose curve;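 further: human HepG2 liver cancer cells; series mostly up to about 83 µM; nearly all actives have a fitted effect of over 20% in size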)
Procedure, shortened: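 ATP-based luminescent viability readout (CellTiter-Glo, 30 min, room temperature) in HepG2 cells multiplexed with the m-MPI membrane potential dye; compound exposure lasted 1 hr at 37 C.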

[5] = qHTS assay for small molecule disruptors of the mitochondrial membrane potential (AID 720635)
Procedure, shortened: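 HepG2 cells (2,000/well) attached overnight at 37C, then took compound for 1 hr at 37C, 5% CO2. Mito-MPS dye was added for 30 min; fluorescence was read at 490/535 nm (monomers) and 540/590 nm (aggregates).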

[6] = qHTS assay to test for compound auto fluorescence at 590 nm (red) in HepG2 cells (AID 720674)
Procedure, shortened: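 Intrinsic compound fluorescence in the red window (Ex/Em 540/590 nm) is measured in attached HepG2 cells exposed for 1 hr, DMSO vehicle as baseline, benchmarked to Rose Bengal sodium.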

[7] = qHTS assay to test for compound auto fluorescence at 535 nm (green) in HepG2 cells (AID 720675)
[8] = qHTS assay to test for compound auto fluorescence at 590 nm (red) in HEK293 cells (AID 720679)
Procedure, shortened: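 HEK293 cells (2,000/well, medium with 10% dialyzed FBS) attached for 4-5 hr at 37C, received 23 nL compound and were incubated overnight at 37C, 5% CO2. Red fluorescence was then read at 540/590nm Ex/Em, referenced to Rose Bengal sodium.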

[9] = qHTS assay to test for compound auto fluorescence at 535 nm (green) in HEK293 cells (AID 720680)
[10] = qHTS assay to test for compound auto fluorescence at 460 nm (blue) in HEK293 cell free culture (AID 720681)
Procedure, shortened: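 Test compounds were pinned into cell-free culture medium (DMEM with 10% FBS) and fluorescence was read directly at Ex/Em 405/460 nm. Signals were expressed as fluorescence equivalents of triamterene, with DMSO vehicle as control.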

[11] = qHTS assay to test for compound auto fluorescence at 535 nm (green) in HEK293 cell free culture (AID 720682)
Procedure, shortened: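 Compounds were pin-transferred into cell-free DMEM with 10% FBS, and green fluorescence was read at excitation 485 nm and emission 535 nm. Intensities were expressed as fluorescein-equivalent values.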

[12] = qHTS assay to test for compound auto fluorescence at 590 nm (red) in HEK293 cell free culture (AID 720683)
Procedure, shortened: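 Tox21 10K library compounds were pinned into cell-free DMEM with 10% FBS and fluorescence was read at excitation 540 nm. Activity is expressed as Rose Bengal sodium equivalency.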

[13] = qHTS assay to test for compound auto fluorescence at 590 nm (red) in HepG2 cell free culture (AID 720684)
Procedure, shortened: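 Readout: intrinsic compound fluorescence at 590 nm emission after 540 nm excitation, scaled to Rose Bengal sodium. Matrix was cell-free MEM with 10% FBS; DMSO vehicle wells served as control.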

[14] = qHTS assay to test for compound auto fluorescence at 460 nm (blue) in HepG2 cell free culture (AID 720685)
Procedure, shortened: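 Cell-free plates of MEM plus 10% FBS received 23 nL compound or DMSO vehicle; blue-channel (405/460 nm) intensity scored against triamterene as reference fluorophore.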

[15] = qHTS assay to test for compound auto fluorescence at 535 nm (green) in HepG2 cell free culture (AID 720686)
[16] = qHTS assay to test for compound auto fluorescence at 460 nm (blue) in HepG2 cells (AID 720687)
Procedure, shortened: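 Cells (2,000/well in MEM with 10% FBS) attached overnight at 37 C, then were exposed to compound or DMSO for 1 hr at 37 C, 5% CO2. Fluorescence read at Ex/Em 405/460 nm, expressed as triamterene-equivalent signal.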

[17] = target: Glucocorticoid receptor (Homo sapiens) (UniProt P04150); assay: qHTS assay to identify small molecule agonists of the glucocorticoid receptor (GR) signaling pathway (AID 720691; active means well fitted activation curve with a large enough effect in the signal ratio in the repeat runs, not every such curve was filed as active; the % refers to the signal ratio)
Chain of Glucocorticoid receptor (Homo sapiens) (P04150 whole entry, looked up): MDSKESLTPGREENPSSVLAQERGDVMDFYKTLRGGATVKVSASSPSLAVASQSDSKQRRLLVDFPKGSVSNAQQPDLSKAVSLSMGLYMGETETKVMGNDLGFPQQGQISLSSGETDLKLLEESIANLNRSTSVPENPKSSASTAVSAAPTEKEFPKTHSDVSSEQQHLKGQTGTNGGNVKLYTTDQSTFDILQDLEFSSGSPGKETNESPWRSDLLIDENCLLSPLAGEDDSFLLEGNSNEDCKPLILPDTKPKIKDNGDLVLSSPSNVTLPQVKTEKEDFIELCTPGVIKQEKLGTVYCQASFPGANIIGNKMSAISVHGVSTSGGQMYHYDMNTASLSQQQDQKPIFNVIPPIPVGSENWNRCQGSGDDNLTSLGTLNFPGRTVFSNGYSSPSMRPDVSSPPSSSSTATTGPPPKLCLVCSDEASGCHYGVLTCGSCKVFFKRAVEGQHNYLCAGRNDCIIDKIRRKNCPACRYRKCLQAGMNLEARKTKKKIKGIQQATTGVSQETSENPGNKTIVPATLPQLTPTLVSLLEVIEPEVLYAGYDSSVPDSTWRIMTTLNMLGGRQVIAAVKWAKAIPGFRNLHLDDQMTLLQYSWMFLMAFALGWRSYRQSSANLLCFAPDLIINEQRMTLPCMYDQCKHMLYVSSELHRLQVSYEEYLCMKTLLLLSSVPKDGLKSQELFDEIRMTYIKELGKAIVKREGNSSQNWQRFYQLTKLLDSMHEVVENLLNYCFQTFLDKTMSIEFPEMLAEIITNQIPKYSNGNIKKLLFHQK
Procedure, shortened: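 Cells: GR-bla HeLa, endogenous GR with stably integrated GRE-beta-lactamase reporter. Treatment 18 h, 37 C, compounds delivered in DMSO. Detection via LiveBLAzer B/G FRET substrate, 2 h RT, fluorescence intensity.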

[18] = target: Glucocorticoid receptor (Homo sapiens) (UniProt P04150); assay: qHTS assay to identify small molecule antagonists of the glucocorticoid receptor (GR) signaling pathway (AID 720692; active means well fitted inhibition curve with a large enough effect in the signal ratio in the repeat runs, not every such curve was filed as active; the % refers to the signal ratio)
Procedure, shortened: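 Quantitative HTS in antagonist format: HeLa cells expressing endogenous GR and a stably integrated GRE-bla reporter, stimulated with 5 nM dexamethasone (final) alongside test compounds for 18 h.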

[19] = qHTS assay to test for compound auto fluorescence at 460 nm (blue) in HEK293 cells (AID 720678)
Procedure, shortened: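 HEK293 cells (2,000 per well, medium with 10% dialyzed FBS) attached for 4-5 hr at 37C, then received compound and stood overnight at 37C, 5% CO2. Blue fluorescence was read at Ex/Em 405/460 nm and expressed relative to triamterene.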

Measured: Potency

Cc1ccccc1N=Nc1ccc(N=Nc2c(O)ccc3ccccc23)c(C)c1
not listed: [17] | [18] | [19]
inactive: all other assays above

COC(=O)C(C)=O
not listed: [5] | [16] | [19]
inactive: all other assays above

CNCC[C@@H](Oc1ccccc1C)c1ccccc1
not listed: [5] | [8]
inactive: all other assays above

CC(C)NCC(O)COc1ccc(CC(N)=O)cc1 (stereo not given)
not listed: [5] | [13] | [17] | [18]
inactive: all other assays above

CCN(CC)CCOc1ccc2c(c1)C(=O)c1cc(OCCN(CC)CC)ccc1-2
not listed: [9] | [18] | [19]
inactive: all other assays above

C=CC(=O)OCCOC(=O)CCC(=O)O
not listed: [5] | [17] | [18]
inactive: all other assays above

CN1CCC(=C2c3ccccc3CCc3sccc32)CC1
not listed: [5] | [18]
inactive: all other assays above

CC(C(=O)O)c1ccc(-c2ccccc2)c(F)c1 (stereo not given)
not listed: [5] | [10]
inactive: all other assays above
